# The panel holds about 83,000 compounds, 20% with a hit somewhere; the sample as a whole holds those more often.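 Negative percent growth values reflect cell death: -40 means 40% of the cells present at the start died, and -100 means all died.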 Values without a mark were called inactive. Calls of active or inactive are those of the source. How the source made its calls: active means growth percent below 10; inactive means the rest.
# Experiments:
# Experiment in all cases: NCI-60 one-dose screen, 48 h (100 = growth as untreated, 0 = no growth, -100 = all killed)
# Details in all cases: 10 µM unless noted
# [1] = system: SK-MEL-2 melanoma
# [2] = system: EKVX NSCLC
# [3] = system: SN12C renal
# [4] = system: UO-31 renal
# [5] = system: TK-10 renal
# [6] = system: ACHN renal
# [7] = system: CAKI-1 renal
# [8] = system: A498 renal
# [9] = system: CCRF-CEM leukemia
# [10] = system: MOLT-4 leukemia
# [11] = system: SR leukemia
# [12] = system: RPMI-8226 leukemia
# [13] = system: OVCAR-8 ovarian
# [14] = system: OVCAR-5 ovarian
# [15] = system: OVCAR-4 ovarian
# [16] = system: SK-OV-3 ovarian
# [17] = system: IGROV1 ovarian
# [18] = system: OVCAR-3 ovarian
# [19] = system: NCI/ADR-RES ovarian
# [20] = system: HS 578T breast
SMILES,growth [1],growth [2],growth [3],growth [4],growth [5],growth [6],growth [7],growth [8],growth [9],growth [10],growth [11],growth [12],growth [13],growth [14],growth [15],growth [16],growth [17],growth [18],growth [19],growth [20] [%]
O=C(N/N=C/c1ccc(-c2ccc(O)cc2)o1)c1[nH]c2ccc(Br)cc2c1-c1ccccc1,1.84% (active),8.78% (active),-57.9% (active),1.62% (active),1.67% (active),-21.7% (active),5.94% (active),38.2%,4.83% (active),0.944% (active),-9.54% (active),-9.92% (active),-33.5% (active),1.22% (active),24.4%,19.6%,-17.3% (active),-41.1% (active),-12.1% (active),
COc1ccc(/C=C2\C(=O)Nc3ccc(Cl)cc32)cc1OCc1ccccn1,96.2%,23.8%,44.3%,5.88% (active),63.6%,12.2%,24.3%,120%,50.8%,45.7%,31.4%,39.5%,31.6%,50%,8.08% (active),63.3%,45.5%,51.6%,27.3%,
COc1cccc(COc2ccc(NC(=O)Nc3ccc(Cl)c(C(F)(F)F)c3)cc2)c1,51.5%,35.2%,33%,7.91% (active),45.1%,11.2%,24.2%,35.3%,34.1%,28.1%,,13.5%,31.9%,69.8%,45.2%,35.6%,25.8%,27.6%,47.1%,26.7
N#Cc1c(-c2ccc(Br)cc2)nc2n[nH]c(-c3ccc(Br)cc3)c2c1-c1ccc(F)cc1,109%,70.7%,85.2%,65.3%,135%,91.2%,70.1%,163%,102%,74.9%,80.7%,72.7%,101%,98.1%,96.4%,72.7%,75.1%,106%,97.2%,
COc1ccc([C@H](C)Nc2nc(Cl)nc3ccccc23)cc1,70.2%,19.2%,47.9%,47.1%,66.9%,54.3%,56.4%,108%,34.9%,20.8%,17.9%,23.6%,56.4%,54.7%,62.9%,70.5%,63.2%,78.7%,21.5%,
Cc1cc(C)cc(C(=O)Nc2cccc(-c3cn(-c4ccc(S(N)(=O)=O)cc4)nn3)c2)c1,12.8%,55.7%,32.6%,68.2%,-9.72% (active),22.5%,59.7%,-13.4% (active),30.4%,25.3%,51.6%,89.8%,18.7%,81.5%,42.1%,9.56% (active),15.4%,87.4%,55.9%,
CC(C)c1ccc2c(N)c(C(=O)Nc3cccc(C(F)(F)F)c3)sc2n1,89.5%,47.4%,76.2%,77.9%,97.3%,76%,74%,143%,38.9%,56.4%,40.4%,32.1%,90.7%,85%,78.1%,87.2%,108%,94.1%,71.7%,
O=C(N/N=C/c1ccc(-c2ccc(O)cc2)s1)c1[nH]c2ccc(Br)cc2c1-c1ccccc1,-4.17% (active),12.3%,4.89% (active),15.2%,22.2%,-2.55% (active),37.2%,-8.65% (active),-8.51% (active),-13.3% (active),-22.4% (active),-8.25% (active),25.1%,18.7%,20.3%,31.6%,12.9%,21.4%,-27.4% (active),
COc1ccc2cc([C@H](C)C(=O)N/N=C/c3ccc(Br)cc3)ccc2c1,109%,94.2%,97.2%,83.3%,101%,106%,87.2%,107%,101%,86.6%,87.3%,105%,105%,100%,100%,97.7%,102%,114%,98.2%,
N#Cc1ccc(C(=O)Nn2c(N)cc3ccccc3c2=O)cc1,104%,85.8%,89.9%,64.9%,119%,92.9%,78%,113%,94.7%,84.6%,76%,86.5%,98.1%,103%,97.4%,85.8%,92.9%,105%,98.3%,
CCN(CC)C(=O)N/C(N)=N/c1nc2ccccc2s1,65.5%,15.3%,50.1%,37.7%,53.7%,50.7%,36.6%,55.6%,41.9%,-4.3% (active),32%,31.5%,55.5%,72.4%,22.2%,71.9%,72.1%,68.2%,23.3%,
O=C(O)c1cccc(-c2ccc(/C=N/NC(=O)c3[nH]c4ccc(Br)cc4c3-c3ccccc3)o2)c1,61.4%,86.3%,81.5%,81%,117%,89.9%,96.4%,95.3%,9.68% (active),63.6%,21.1%,96.5%,66.4%,107%,73%,110%,85%,17.1%,73.7%,
C[C@H](Nc1nc(NCCc2ccccc2)nc2ccccc12)c1ccccc1,-92% (active),-86.2% (active),-94.6% (active),-95.9% (active),-93.6% (active),-97.2% (active),-85.9% (active),-69.5% (active),-16.3% (active),-60.3% (active),-64.3% (active),-37.5% (active),-78.6% (active),-92.2% (active),-31.4% (active),-88.9% (active),-84.6% (active),-70.1% (active),-73.9% (active),
C=C1CC[C@@H]2[C@]3(C)COC(c4cn[nH]c4-c4ccc(C)cc4)O[C@@H]3CC[C@@]2(C)[C@@H]1C/C=C1/C(=O)OCC1O (some centres undefined),51.4%,12.9%,7.06% (active),4.54% (active),49%,-53.5% (active),50.3%,133%,-17.8% (active),13.9%,-25% (active),-25.2% (active),-21.7% (active),20.4%,31.9%,79.9%,24%,-23.1% (active),-41.8% (active),
CN1CCc2c(sc3ncnc(N/N=C/c4ccc(Cl)cc4Cl)c23)C1,9% (active),33.1%,-32.8% (active),-95.7% (active),-84% (active),-66.6% (active),-61.6% (active),28.5%,-8.48% (active),1.96% (active),-16.5% (active),-9.12% (active),6.87% (active),-18.6% (active),-40.6% (active),0.686% (active),30.4%,-56.5% (active),8.35% (active),
O=C(/C=C/c1ccc(-c2ccccc2)cc1)c1nc2ccccc2n1Cc1ccc(F)cc1,56.6%,34.4%,53.9%,47.6%,55.8%,41.3%,49.5%,110%,11.9%,-12.8% (active),1.5% (active),-2.77% (active),46%,43.5%,55.2%,82.2%,55.7%,28.8%,49.6%,
